# Screening data as filed in PubChem.
# Rows were chosen to be rich in hits. Some 2.5% of all compounds tested hit in one or more screens of this group.
# FLuc inh: firefly luciferase inhibition | purified firefly luciferase, luminescence, 8 min | Potency, µM (doses to about 57.1 µM), without a hit: top-dose activity change, negative = inhibition, hits mostly inhibitors | AID 411 | 72,000 tested, 2.2% active | P08659; note: % is set by controls: 0 for no effect and ±100 for the full control effect; nearly all actives have a fitted effect of over 40% in size
#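 Here, luciferase activity is measured as luminescence following an 8 min room-temperature reaction at 10 uM ATP, pH 7.2. Every library sample is titrated.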
# IkB sig inh: inhibitors of IkB signaling in ABC-DLBCL cells. ABC-DLBCL IkBa-CBG/CBR dual luciferase ratio, 4 h; response scale: scaled: untreated 0%, proteasome inhibitor 100%. Potency, µM (series often up to 57.1 µM), for inactives: top-dose IkBa stabilization activation. 110,000 tested, 0.04% active; active = well fitted curve in the direction sought with a large enough effect in the signal ratio, not every such curve was filed as active; inconclusive = small, poorly fitted or top-dose-only effect, or a change in a side signal; the % refers to the signal ratio;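 note: the direction sought is a rising ratio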
#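 Luminescence ratio of IκBα-fused green versus native red beetle luciferase in OCI-Ly3 cells, 4 h post-doxycycline with compound; red signal alone, scaled from basal (0%) to zero light (-100%), flagged nonspecific or cytotoxic effects.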
# Caspase-1 inhib: allosteric or competitive inhibitors of human caspase-1; AID 900; P29466; Caspase-1 enzyme, Ac-WEHD-AFC fluorogenic rate; Potency, µM (series often up to 57.5 µM), without a hit: top-dose activity change, negative = inhibition, actives largely listed as inhibitors; 75,000 tested, 0.03% active;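 note: plate controls were vehicle for no effect and no substrate for full effect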
# p53ts 39C kill: p53ts cell cytotoxicity, nonpermissive temperature; H1299-p53A138V viability at 39C, ATP luminescence, 24 h; Potency, µM (top dose mostly 46.1 µM), for the others: at the top dose activity change, negative = cell killing, actives largely listed as cytotoxic; 130,000 tested, 1.5% active; AID 902; note: % is set by controls: 0 for no effect and ±100 for the full control effect; nearly all actives have a fitted effect of over 55% in size
# Caspase-7 inhib: caspase-7 (human) inhibition, allosteric or competitive. P55210. recombinant caspase-7, Ac-DEVD-AFC fluorescence rate. 75,000 tested, 0.02% active. Potency, µM (top dose mostly 57.5 µM), for the others: at the highest dose activity change, negative = inhibition, most hits filed as inhibitors; active = well fitted inhibition curve with a large enough effect in the main read-out, with a control signal flat, not every such curve was filed as active; inconclusive = small, poorly fitted or top-dose-only effect, or a change in a side signal; note: % of control where 0% means no effect
# p53ts 32C kill: p53ts cell cytotoxicity, permissive temperature. 130,000 tested, 0.93% active. H1299-p53A138V at 32C, ATP luminescence viability, 24 h. Potency, µM (series often up to 46.1 µM), for inactives: at the highest dose activity change, negative = cytotoxicity, usual class: cytotoxic;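 note: 0% = DMSO and -100% = full killing by reference compound; nearly all actives have a fitted effect of over 55% in size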
#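 Cells: H1299 p53ts (A138V), 600/well, pre-incubated 16–30 h at 37C. Cpd up to 46 uM, 24 h, 32C. Readout: ATPlite luminescence, 20 min RT. Normalization: DMSO vs tamoxifen 100 uM. AC50 by Hill equation.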
# Numbers without * were called inactive; ? = inconclusive; . = no result shown; [ ] = dose if it differs, or a comment. Unless noted, calls come from the whole dose curve; as a rule, active = well fitted curve in the direction sought with a large enough effect; inconclusive = small, poorly fitted or top-dose-only effect, or another doubt; inactive = no such curve, though single readings can be large; an effect the other way counts as inactive or inconclusive. Potency is the fitted concentration of half-maximal effect.
SMILES,FLuc inh,IkB sig inh,Caspase-1 inhib,p53ts 39C kill,Caspase-7 inhib,p53ts 32C kill
Cc1ccc(C(=O)Nc2nnn(C)n2)cc1,25.1µM*,0.5%,0.4%,?,0.1%,?
CCOc1ccc2nc(N3CCCC(C(=O)N4CCN(CC)CC4)C3)sc2c1 (configuration not stated),?,-4.6%,-2.3%,-19.0%,-3.0%,-28.3%
COCCCNC(=O)c1cn(CC(C)C)c(=O)c2c1c1ccccc1n2C,.,-0.2%,.,7.6%,.,6.5%
CCc1c(C)c2ccc(O)c(CN3CCN(c4ccc(F)cc4)CC3)c2oc1=O,.,1.9%,.,-14.6%,.,7.6%
N#Cc1c(/N=C/N2CCOCC2)sc2c1CCCCC2,12.6µM*,0.8%,-1.8%,-14.4%,2.1%,-25.6%
CC(C)c1ccc2c(c1)CCC1C(C)(C(N)=O)CCCC21C (configuration not stated),.,.,-0.9%,-2.4%,1.5%,-1.5%
COc1ccc(Br)cc1CNC(=O)c1ccc2c(c1)nc1n2CCC(C)C1 (configuration not stated),.,0.6%,.,-15.4%,.,-2.9%
Cc1ccc(C)c(N2CCN(CCCNC(=O)c3cnn(-c4ccc(F)cc4)c3C3CCN(C(=O)OC(C)(C)C)CC3)CC2)c1,.,?,.,25.1µM*,.,?
O=C(Nc1ccc2c(c1)OCCO2)NC1CCCCC1,7.94µM*,?,-2.1%,10µM*,-1.1%,7.94µM*
Cc1ccc(-c2cc(-c3ccccc3Cl)[nH]n2)c(O)c1,10µM*,?,-3.5%,?,-9.8%,-29.5%
CCCc1nn2c(=O)cc(COC(=O)c3ccccc3NC(=O)c3ccc(OCC)cc3)nc2s1,.,-1.5%,.,10µM*,.,-11.3%
O=C1C(C=NCc2ccco2)=C(O)c2ccccc21,12.6µM*,?,-2.8%,-28.6%,-1.8%,?
CC(=O)n1c2ccccc2c2c(C#N)c(N3CCCCC3)sc21,-0.8%,-1.0%,-2.9%,8.6%,0.8%,5.8%
COC(=O)c1ccc2c(=O)n(CCCCCC(=O)N3CCN(c4cc(C)ccc4C)CC3)c(=O)[nH]c2c1,.,?,.,6.31µM*,.,15.8µM*
CN(C)c1ccc(-c2nc(NCCc3cnc[nH]3)c3ccccc3n2)cc1,0.794µM*,-8.1%[11.4 µM],-5.0%,5.01µM*,-9.2%,5.01µM*
Cc1oc(-c2ccc3c(c2)OCCO3)cc1C(=O)NC(CCC(=O)O)C(=O)O (configuration not stated),1.7%,?,-1.5%,-1.6%,2.1%,3.5%
O=C(Nc1cccnc1)c1cc2c(ccc3ccccc32)o1,3.98µM*,?,-1.3%,?,0.5%,-29.6%
COc1cc2c(C#N)c(N3CCCCC3)nc(N)c2c(N)n1,20µM*,-2.3%,?,-26.1%,-27.2%,-5.7%
COc1ccc(-c2nnc(NC(=O)c3ccc(S(=O)(=O)N4COCC4(C)C)cc3)o2)cc1,-1.7%,?,-1.7%,?,-1.8%,8.2%
CCOC(=O)c1ccc(NC(=O)c2nc(SCc3ccccc3F)ncc2Cl)cc1,.,-0.4%,.,-28.8%,.,?
CCOC(=O)c1cnc(SCC(=O)c2ccc(C)cc2)nc1N,.,.,.,-3.1%,.,1.7%
Cc1ccccc1Nc1c(-c2ccc(N3CCOCC3)cc2)nc2cccc(C)n12,.,?,.,7.94µM*,.,?
Cc1cccc(NC(=O)c2cnc3sccn3c2=O)c1,10µM*,2.1%,-1.9%,10µM*,-0.1%,7.94µM*
CCOc1cccc(C(=O)NC2CCCCC2)c1,-5.2%,2.4%,3.5%,-5.8%,0.5%,-16.2%
O=S(=O)(NCCc1ccc(Cl)cc1)c1ccc(N2CCCCS2(=O)=O)cc1,.,?,.,-19.6%,.,-4.1%
SMILES,FLuc inh,IkB sig inh,Caspase-1 inhib,p53ts 39C kill,Caspase-7 inhib,p53ts 32C kill
O=C(CSc1nnc2ccccn12)c1ccc2c(c1)OCCO2,15.8µM*,-0.1%,0.5%,-10.6%,0.1%,?
Cc1c(C(=O)Nc2ccc(-c3nnc4n3CCCCC4)cc2)oc2c1ccc1ccccc12,.,.,.,-24.5%,.,1µM*
CC(C)Nc1ncnc2c1cnn2-c1ccccc1,7.94µM*,?,-4.3%,?,1.9%,12.6µM*
C[C@@H](C(=O)NCCF)[C@H]1C[C@]1(C)[C@H](NC(=O)OCc1ccccc1)c1ccccc1,.,.,0.5%,-6.2%,0.9%,13.0%
COc1ccc2c(c1)Cc1sc(NC(C)=O)nc1-2,12.6µM*,2.1%,-6.4%,-27.4%,-3.6%,-26.3%
COc1ccc(-c2nc3ccccc3s2)cc1NC(=O)c1ccc(F)cc1,.,-4.2%,.,12.6µM*,.,-13.4%
O=C1c2[nH]nc(-c3ccccc3O)c2C(c2cccc(Cl)c2)N1CC1CCCO1 (configuration not stated),1.8%,?,-4.0%,26.6%,-3.0%,31.7%
CCOC(=O)c1sc(NC(=O)c2cccs2)cc1C,2µM*,0.7%,?,?,-20.8%,?
COc1ccc(-c2nc3cnc(N4CCNCC4)nc3n(Cc3cccc(OC)c3)c2=O)cc1,0.4%[11.4 µM],-1.3%[11.4 µM],.,?,?,-19.8%
Cc1cc(C)c2c(=O)n(CC(=O)NCCCN3CCOCC3)sc2n1,12.6µM*,25.7%,-3.4%,-0.5%,-2.9%,1.7%
CSc1ncnc2c1ncn2C1OC(CO)C(O)C1O (configuration not stated),.,.,0.3%,10µM*,-1.2%,?
Cc1cc(C)c2c(N)c(C(=O)Nc3ncc(C)s3)sc2n1,.,.,.,0.794µM*,.,1µM*
COc1ccc2nc(NCCO)[nH]c2c1,-0.9%,0.7%,1.7%,-3.5%,1.0%,-1.3%
Cn1c(CSCc2ccc(F)cc2)nnc1SCC(=O)Nc1nccs1,1.4%,2.7%,-0.8%,8.7%,-0.4%,9.2%
COc1ccc(-c2noc(N(C)CC(=O)Nc3cccc(C(F)(F)F)c3)n2)cc1,25.1µM*,?,-1.6%,-16.8%,-4.4%,33.5%
CCC(=O)Nc1ccc(NC(=O)c2ccco2)cc1,?,2.7%,-0.7%,10µM*,1.1%,12.6µM*
Cc1ccc(-c2ccc(SCC(=O)Nc3nonc3C)nn2)cc1,7.94µM*,1.3%,3.0%,?,-1.5%,-28.2%
Cc1ccc(CCNC(=O)c2c(C)nn(-c3ccc(F)cc3)c2-n2cccc2)cc1,.,?,.,-23.0%,.,7.3%
CC(=O)Oc1ccc2c(c1C(C)C)CCC1C(C)(C)CCC[C@@]21C (some centres not stated),.,.,-3.3%,12.6µM*,-1.0%,?
Fc1ccc([C@@H]2CCNC[C@H]2COc2ccc3c(c2)OCO3)cc1,.,.,2.0%,12.6µM*,0.9%,?
Cc1cc(C)n(-c2ccc(C(=O)Nc3ccc4c(c3)OCCO4)cc2)n1,12.6µM*,?,-0.7%,?,5.4%,?
CCCS(=O)(=O)N1CCCC(C(=O)N2CCOCC2)C1 (configuration not stated),1.6%,-1.7%,1.8%,7.6%,2.5%,1.5%
N#CCCS(=O)(=O)c1nnnn1-c1ccccc1,-6.9%,?,2.8%,20µM*,3.5%,?
CCCCCSc1nc2sc3c(c2c(=O)n1-c1ccc(OC)cc1)CCN(C(C)=O)C3,.,?,.,12.6µM*,.,?
